Measured values reported in PubChem BioAssay (NCI).
This is part of a sample that, as a whole, favours compounds with a hit. Of some 79,000 tested, about 15% had one in any assay. Unmarked numbers belong to inactive results. Calls of active or inactive are those of the source. No stated cut-off is given here; in the data, active means growth inhibition above about 70%; inactive means the rest.

Legend:
[1] = NCI Yeast Anticancer Drug Screen. Data for the rad50 strain (AID 155);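 further: 0% = growth of vehicle-only cultures of the same strain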; settings: S. cerevisiae rad50 strain growth inhibition; at 50.0 µM; stronger effect = higher value
How it was run: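 Vehicle-treated cultures provide the reference for the growth inhibition reported for compound-exposed, repair-deficient yeast.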

[2] = NCI Yeast Anticancer Drug Screen. Data for the mec2-1 strain (AID 157); settings: S. cerevisiae mec2-1 strain, at 50.0 µM, stronger effect = higher value
How it was run: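 Readout is yeast growth inhibition, normalised to vehicle-treated controls, in the mec2-1 strain exposed to compound.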

[3] = NCI Yeast Anticancer Drug Screen. Data for the sgs1 mgt1 strain (AID 161);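 further: 0% = growth of cultures given vehicle only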; settings: S. cerevisiae sgs1 mgt1 strain, at 50.0 µM, stronger effect = higher value
How it was run: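 Yeast cells carrying a defined DNA-repair defect were exposed to test compounds. Growth inhibition was measured relative to vehicle-treated controls.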

[4] = NCI Yeast Anticancer Drug Screen. Data for the cln2 rad14 strain (AID 165);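 further: 0% = growth equal to vehicle treated cultures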; settings: S. cerevisiae cln2 rad14 strain, at 50.0 µM, stronger effect = higher value
How it was run: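 Relative to vehicle controls, growth inhibition of compound-treated cln2 rad14 yeast was recorded.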

[5] = NCI Yeast Anticancer Drug Screen. Data for the bub3 strain (AID 167); settings: S. cerevisiae bub3 mutant strain, at 50.0 µM, stronger effect = higher value
How it was run: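 Mutant yeast screening strain plus compound; vehicle-treated cultures serve as the 0% inhibition reference.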

[6] = NCI Yeast Anticancer Drug Screen. Data for the mlh1 rad18 strain (AID 175); settings: S. cerevisiae mlh1 rad18 strain growth inhibition; at 50.0 µM; stronger effect = higher value
How it was run: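 Test agents were incubated with a yeast strain of defined genotype (DNA damage repair defect). Inhibition of growth was derived by comparison with vehicle-exposed cultures.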

| Structure (SMILES) | growth inhibition [1] | growth inhibition [2] | growth inhibition [3] | growth inhibition [4] | growth inhibition [5] | growth inhibition [6] |
| --- | --- | --- | --- | --- | --- | --- |
| C=CCCCCCCCCC(=O)Nc1cc2c3c(c1)CCCN3CCC2 | 6.95% | 8.75% | 1.1% | -13.8% | 10.6% | 20.9% |
| O=C(CO)CC(=O)C(=O)Nc1ccccc1 | -10.8% | -22.9% | 1.5% | 10.6% | -4.15% | -9.9% |
| C=CCC1=C(C)C[C@@H]2CCC(=O)C=C12 | 9.05% | -24.9% | -8.5% | 11.2% | -13% | 5.5% |
| CC(C)CNCCCC(C)Nc1ccnc2cc(Cl)ccc12 (configuration not stated) | 11.3% | -1.45% | -2.25% | -2.95% | -15% | -9.65% |
| O=C(/C=C/c1ccc(O)cc1)c1ccc2c(c1)OCO2 | 8.05% | 23.3% | 25.8% | -1.55% | 43% | 43.8% |
| CCOC(=O)c1c(Cl)c(CC)c(Cl)n2c1nc1ccccc12 | -12.7% | -7.45% | 14.8% | -9.6% | -2.8% | 4.05% |
| NC(=O)C1CC2CC(Cl)C1C2 (configuration not stated) | -0.5% | -0.1% | -18.1% | -45% | 9.65% | -22.1% |
| C[n+]1ccccc1/C=C/c1csc2ccccc12 | -0.85% | 5.35% | 4.75% | -11.8% | -0.6% | -3.8% |
| Cc1ccc(Nc2ccc(Nc3ccc(C)cc3)c3c2C(=O)c2ccccc2C3=O)cc1 | -1.05% | -16.9% | -4.15% | 5% | -8.2% | -4.45% |
| c1cc(OCCOc2cccc3ocnc23)c2ncoc2c1 | -12.8% | -15.6% | -5.85% | -14.8% | -18.4% | 0.65% |
| CC(=O)Nc1cccc(O)c1 | 18.4% | 5.3% | 25.1% | -13.8% | -8.7% | 22.6% |
| COC1OC2COC(c3ccccc3)OC2C(OC(=O)c2ccc([N+](=O)[O-])cc2)C1OS(=O)(=O)c1ccc(C)cc1 (configuration not stated) | 39.6% | 17.2% | 21.6% | 25.1% | 0.7% | 15.8% |
| COc1ccc(-n2[nH]nc(C(N)=O)c2=O)cc1 | 7.6% | -2.5% | -33.4% | -22.6% | -24.6% | -65% |
| CCCCCCCCCCCCCCNCCCCCCCCCCCCCC | 21% | -9% | 23.8% | 32.2% | 17.1% | 17.4% |
| CC(=O)Nc1cc2ccccc2oc1=O | -5.5% | -25.1% | -4.65% | 2.25% | -11.8% | 0.75% |
| CSCC[C@H]1C(=O)N=C(N)N1C(=O)OCc1ccccc1 | -5.7% | 3.85% | 3.6% | -9.6% | -2.75% | 12.8% |
| ClCCOCCOc1ccccc1Cl | -24% | -13.8% | -8.1% | -9.95% | -22.1% | -7% |
| COc1cccc(N)c1 | 4.6% | -11.8% | -6.65% | -2.75% | -4.95% | -10.2% |
| O=C1CC2COc3ccccc3C2=NN1c1ccccc1 (configuration not stated) | 13.6% | 4.3% | 4.7% | 1.35% | -4.15% | 10.2% |
| CC1=C(C)CC2C(=O)C=CC(=O)C2C1 (configuration not stated) | 8.9% | 1.4% | -10.7% | 4.65% | 2.25% | -6.9% |
| CCOP(C)(=O)C(Cc1c[nH]c2ccccc12)C(=O)O (configuration not stated) | -20.7% | -19.7% | 9.9% | 13% | -12.8% | -2.5% |

| Structure (SMILES) | growth inhibition [1] | growth inhibition [2] | growth inhibition [3] | growth inhibition [4] | growth inhibition [5] | growth inhibition [6] |
| --- | --- | --- | --- | --- | --- | --- |
| NC(=O)C1C(=O)c2cccc3c2C1CCCC3 (configuration not stated) | -11% | 9.85% | -5.6% | -31% | -11% | 20.7% |
| O=C(CCCC(=O)Nc1ccc2[nH]c3ccccc3c(=O)c2c1)Nc1ccc2[nH]c3ccccc3c(=O)c2c1 | 12.7% | -8.6% | -0.3% | 20.9% | -3.55% | 2.95% |
| OC1C/C=C/CCCCC1 (configuration not stated) | -11% | -5.75% | -3.55% | 1.95% | 3.3% | -4.4% |
| CNCCCN1CCCCC1 | 31.8% | 16% | 22.4% | 6.3% | -4.4% | 13.6% |
| Cc1cccc(NC(=O)Oc2ccc(Nc3ccccc3)cc2)c1 | 6.6% | 38.5% | 40.2% | 12.3% | 62% | 50.4% |
| CC(C)OC1(c2ccccc2)OC(c2ccccc2)=CC1=O (configuration not stated) | 5.35% | -17.1% | -12.1% | -7.4% | 14.1% | -0.8% |
| Clc1c(Cl)c2ccccc2c2ccccc12 | 10.1% | -8.4% | 11.3% | 8.85% | 32.5% | 4.85% |
| CC1OC(=O)C(O)=C1O (configuration not stated) | -5.15% | -10.6% | -5.75% | 8.75% | 8.85% | -20.6% |
| Cc1nnc2n1N=C(c1ccc(O)c(O)c1O)CS2 | 2.9% | -3.15% | -4.7% | 7.4% | 1.75% | -6.1% |
| N#C/C(N)=C(\C#N)NC=NCc1ccccc1 | -10.8% | -18.6% | 20.2% | 2.3% | 26.3% | -21.1% |
| O=NN(CCCl)C(=O)N[C@H]1CCC[C@@H](O)C1 | 5.85% | -3.35% | -6.2% | -42.9% | -15.2% | 6% |
| CCN1c2nc3ccccc3nc2N(CC)c2nc3ccccc3nc21 | -30.1% | 12.5% | 23.9% | 6.55% | 3.45% | 5.3% |
| O=NNc1ccc(Sc2ccccc2)cn1 | 6.8% | -9.2% | -3.75% | -8.55% | -31.6% | 10.6% |
| CC1(Nc2ccccc2)OC(=O)c2ccccc21 (configuration not stated) | -14.2% | -13.7% | -15.4% | -8.85% | -7.4% | -0.85% |
| NCCCc1c(-c2ccccc2)nc(N)[nH]c1=O | -3.15% | -15% | -35.5% | -28.4% | -58% | -3.05% |
| CCOC(=O)C1(C#N)C(C#N)(C#N)C1(C)CC (configuration not stated) | 10.8% | -1.2% | 24.8% | -1.1% | 0.75% | -0.75% |
| Cn1c(N2CCCC2)c(C=O)c(=O)n(C)c1=O | 4.5% | 1.45% | 8.6% | 21.3% | -10.9% | -15.1% |
| Cc1ccc(C)n1-c1ccc(OCC(N)=O)cc1 | 16.3% | 16.1% | 12.7% | -15.7% | 12.6% | 13.9% |
| CC/C(=C\c1ccc(Cl)cc1)c1ccncc1 | 99.2% (active) | 99.5% (active) | 99.1% (active) | 99% (active) | 99.2% (active) | 99.2% (active) |
| Cc1ccc(/C([O-])=C(/C(=S)Nc2ccccc2)[n+]2ccccc2)cc1 | -5.3% | 22% | 7.55% | -22.1% | 18.1% | 13.1% |
| Cc1ccc(NC(=O)COc2ccc(Cl)cc2)c(C)c1 | 2.9% | 11% | 12.8% | 9.45% | 16.2% | 0.75% |
